The values below come from PubChem BioAssay (NCI).

SMILES strings stand for the structures. Several values for one entry are separate records, joined by “and”; a condition that tells them apart may be missing. Identical values can stand only once. About 83,000 compounds went through this panel and 20% of them were active in at least one assay; those are over-represented in the sample as a whole.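 Single-dose data. Exposure time 48 hours. Values below 10 considered active.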 A number with no mark means an inactive call. Activity calls are given as the source filed them.

Among the test systems are NCI-H23 lung; NCI-H226 lung; NCI-H322M lung; HOP-62 NSCLC; NCI-H460 lung; HOP-92 NSCLC; NCI-H522 lung; A549/ATCC NSCLC; 786-0 renal; COLO 205 colon.
Common to all, as to test: NCI-60 one-dose screen, 48 h (100 = growth as untreated, 0 = no growth, -100 = all killed)
Details in all cases: 10 µM unless noted

For the compound `O=C(Nc1ncc(Cc2cccc(C(F)(F)F)c2)s1)c1ccc2c(c1)OCCO2`, the growth is 31.2% in the test with NCI-H23 lung; 21.3% in the test with NCI-H226 lung; 54.1% with NCI-H322M lung; 25.2% in the test on HOP-62 NSCLC; 6.46% (active) in the test with NCI-H460 lung; 51.3% with HOP-92 NSCLC. Besides, the growth with NCI-H522 lung is 8.7% (active); in the test on A549/ATCC NSCLC it was 17.2%; in the test with 786-0 renal it was 39.9%; in the test with COLO 205 colon it was -7.82% (active).

On to `Cc1cc(N2CCCCC2)nc(NCc2cc(Nc3ccnc4cc(Cl)ccc34)ccc2F)n1`, for which the growth was 22.3% with NCI-H23 lung; 68.2% in the test with NCI-H226 lung; -12.7% (active) in the test with NCI-H322M lung; -49.5% (active) in the test with HOP-62 NSCLC; -22.7% (active) with NCI-H460 lung; -21.9% (active) with HOP-92 NSCLC. In addition, the growth with NCI-H522 lung was -57.9% (active); with A549/ATCC NSCLC it was 2.71% (active); in the test on 786-0 renal, -80.1% (active); in the test on COLO 205 colon, -72.7% (active).

`CC[C@]1(O)CC2CN(CCc3c([nH]c4ccccc34)C(C(=O)OC)(c3cc4c(cc3OC)N(C=O)[C@H]3[C@@](O)(C(=O)OC)[C@H](OC(C)=O)[C@]5(CC)[C@@H]6C[C@@H]6CN6CC[C@]43[C@@H]65)C2)C1` (stereo not given in full): the growth in the test with NCI-H23 lung was 6.32% (active); with NCI-H226 lung, 19.3%; in the test on NCI-H322M lung, 73.9%; in the test with HOP-62 NSCLC it was 22.5%; in the test with NCI-H460 lung, 3.37% (active); with HOP-92 NSCLC, -0.4% (active). Besides, the growth with NCI-H522 lung was -21.4% (active); in the test with A549/ATCC NSCLC it was 17.9%; in the test with 786-0 renal, 5.62% (active); in the test on COLO 205 colon it was -87.9% (active).

In the case of `O=C(O)C1C2CCC1C(O)C2` (stereo not given), the growth with NCI-H23 lung is 99.1% and 99.6%; in the test with NCI-H226 lung it was 94.5%; in the test with NCI-H322M lung, 115% and 97.6%; with HOP-62 NSCLC it was 87.9% and 112%; in the test with NCI-H460 lung, 112% and 111%; in the test with HOP-92 NSCLC, 108% and 97.6%. Moreover, the growth is 87.6% and 98.6% with NCI-H522 lung; 102% and 100% with A549/ATCC NSCLC; 98.2% and 96.5% in the test on 786-0 renal; 102% and 106% with COLO 205 colon.

Take `COc1ccc(Cn2cc(C(=O)Nc3cccnc3Nc3ccccc3)nn2)cc1`: the growth is 98.7% in the test on NCI-H23 lung; 95.6% with NCI-H226 lung; 95.7% in the test on NCI-H322M lung; 103% in the test on HOP-62 NSCLC; 114% with NCI-H460 lung; 105% with HOP-92 NSCLC. The growth in the test with NCI-H522 lung was 91.8%; in the test with A549/ATCC NSCLC, 99.3%; in the test with 786-0 renal, 94.2%; with COLO 205 colon, 113%.

`Nc1[nH]nc(Nc2ccccc2)c1-c1nc2ccccc2s1`: the growth is 24.2% in the test on NCI-H23 lung; 57.3% in the test with NCI-H226 lung; 37.6% with NCI-H322M lung; 28.6% with HOP-62 NSCLC; 5.94% (active) in the test with NCI-H460 lung; -15.8% (active) in the test with HOP-92 NSCLC. In addition, the growth was -44.6% (active) with NCI-H522 lung, 20% with A549/ATCC NSCLC, 10.2% with 786-0 renal and 64.2% with COLO 205 colon.

As to `COc1cc(Cl)cc(-c2nn(C(=O)NS(=O)(=O)c3ccc(Cl)cc3)cc2-c2ccncc2)c1`, the growth with NCI-H23 lung was 89.1%; in the test on NCI-H226 lung, 70.7%; in the test on NCI-H322M lung, 96.5%; in the test on HOP-62 NSCLC, 59.4%; in the test with NCI-H460 lung, 111%; with HOP-92 NSCLC, 26.6%. Further, the growth in the test with NCI-H522 lung is 74.3%; with A549/ATCC NSCLC it was 65.1%; with 786-0 renal, 67.9%; in the test with COLO 205 colon, 72.1%.

Regarding `O=C(Nc1ccc(F)cc1)c1cc2cc(Nc3nc(-c4ccccc4)nc4ccccc34)ccc2oc1=O`, the growth in the test with NCI-H23 lung was 90.1%; with NCI-H226 lung, 102%; with NCI-H322M lung, 100%; with HOP-62 NSCLC, 84.2%; in the test with NCI-H460 lung, 113%; with HOP-92 NSCLC, 103%. The growth is 97.6% in the test on NCI-H522 lung, 92.5% with A549/ATCC NSCLC, 98.4% with 786-0 renal and 123% in the test on COLO 205 colon.

As for `CCCCC(NC(=O)CN1C(=O)/C(=C/C(C)=C/c2ccccc2)SC1=S)C(=O)O` (stereo not given), the growth in the test on NCI-H23 lung is 94.8%; with NCI-H226 lung it was 93.9%; in the test with NCI-H322M lung it was 103%; in the test on HOP-62 NSCLC, 93%; in the test with NCI-H460 lung, 102%; in the test on HOP-92 NSCLC, 62.8%. For the same compound, the growth in the test with NCI-H522 lung was 93.8%; with A549/ATCC NSCLC it was 98.5%; in the test with 786-0 renal, 104%; in the test with COLO 205 colon it was 119%.

As for `Cc1ccc2c(c1)C(C)Cc1c(ncnc1-n1cnc3cc(C)ccc31)N2C` (stereo not given), the growth with NCI-H23 lung was 34%; in the test with NCI-H226 lung, 47.4%; in the test on NCI-H322M lung it was 63.5%; in the test with HOP-62 NSCLC it was 27.6%; in the test on NCI-H460 lung it was 3.51% (active); in the test with HOP-92 NSCLC, 10.4%. Besides, the growth in the test with NCI-H522 lung is -30% (active); in the test with A549/ATCC NSCLC, 8.39% (active); in the test with 786-0 renal it was 10.7%; in the test on COLO 205 colon, -51.2% (active).

Turning to `N#Cc1c(N)nnn1Cc1cc(=O)oc2ccc(O)cc12`, the growth with NCI-H23 lung was 106%; in the test with NCI-H226 lung it was 95.7%; with NCI-H322M lung it was 110%; in the test on HOP-62 NSCLC it was 106%; with NCI-H460 lung it was 107%; in the test with HOP-92 NSCLC, 95.7%. Moreover, the growth with NCI-H522 lung was 89.6%; with A549/ATCC NSCLC it was 98.7%; in the test on 786-0 renal, 106%; with COLO 205 colon, 118%.

`Nc1nc(N)c2c(n1)NC(c1ccc(Cl)cc1)CC(c1cccc(Nc3ccncc3)c1)=N2` (stereo not given): the growth is 54.7% in the test on NCI-H23 lung; 95.3% in the test on NCI-H226 lung; 63.9% with NCI-H322M lung; 75.5% with HOP-62 NSCLC; 23.2% with NCI-H460 lung; 48.5% in the test on HOP-92 NSCLC. The growth in the test with NCI-H522 lung is 88.6%; in the test with A549/ATCC NSCLC, 30.6%; in the test on 786-0 renal it was 41.9%; in the test with COLO 205 colon it was 50.5%.
